Data reported in PubChem BioAssay (NCATS).
Results filed as inconclusive are left out. Calls of active or inactive are those of the source. Calls come from the whole dose curve; as a rule, active = well fitted curve in the direction sought with a large enough effect; inconclusive = small, poorly fitted or top-dose-only effect, or another doubt; inactive = no such curve, though single readings can be large; an effect the other way counts as inactive or inconclusive.

Key:
[1] = target: Cellular tumor antigen p53 (Homo sapiens) (UniProt P04637); test: Primary qHTS for small molecule compounds that upregulate eGFP-tagged delta133p53alpha (in N-terminal) cells. (AID 2060322); conditions: NCI-H358 eGFP-delta133p53alpha fluorescence, 24 h; activation: active compounds read high;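 note: cells pre-induced with doxycycline then dosed without doxycycline; series mostly up to about 56 µM; 0% = DMSO vehicle and 100% = reference activator; nearly all actives have a fitted effect of over 75% in size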
Method in brief: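 NCI-H358 cells pre-induced 24 h with 10 ng/ml doxycycline for eGFP-delta133p53alpha, plated dox-free and exposed 24 h at 37C to titrated compounds. Fixed, Hoechst-stained; gated GFP peak intensity by laser scanning cytometry, normalized to DMSO (0%) and 57.5 uM 5-azacytidine (100%).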

[2] = target: Aldehyde dehydrogenase, mitochondrial (Homo sapiens) (UniProt P05091); test: qHTS for Inhibitors of the Aldehyde Dehydrogenase Family (ALDH2) Primary screen (AID 2061308);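 note: plate controls were vehicle for no effect and reference inhibitor for full effect; nearly all actives have a fitted effect of over 55% in size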
[3] = target: Retinaldehyde dehydrogenase 3 (Homo sapiens) (UniProt P47895); test: qHTS for Inhibitors of the Aldehyde Dehydrogenase Family (ALDH1A3) Primary screen (AID 2061315);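 note: plate controls were DMSO vehicle for no effect and reference inhibitor for full effect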

Cellular tumor antigen p53 (Homo sapiens), sequence (P04637 whole entry, looked up): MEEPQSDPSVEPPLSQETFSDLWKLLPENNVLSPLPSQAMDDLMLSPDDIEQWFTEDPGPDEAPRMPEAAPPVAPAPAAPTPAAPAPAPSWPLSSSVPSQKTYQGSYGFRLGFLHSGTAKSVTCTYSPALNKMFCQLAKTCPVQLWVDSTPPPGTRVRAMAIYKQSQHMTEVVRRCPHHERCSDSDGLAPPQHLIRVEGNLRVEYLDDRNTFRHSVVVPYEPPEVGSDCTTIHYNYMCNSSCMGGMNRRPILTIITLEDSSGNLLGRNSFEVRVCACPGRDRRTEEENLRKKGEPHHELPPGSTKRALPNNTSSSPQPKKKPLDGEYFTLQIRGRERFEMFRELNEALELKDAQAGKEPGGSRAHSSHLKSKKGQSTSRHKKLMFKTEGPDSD

COc1cc(C(O)C(CO)Oc2ccc(CCCO[C@@H]3O[C@@H](C)[C@H](O)[C@@H](O)[C@H]3O)cc2OC)ccc1O (some centres not stated)
inactive: activation [1] -13.4% | Potency [2] | Potency [3]

CC1(C)CC[C@]2(C(=O)O[C@@H]3O[C@H](CO)[C@@H](O)[C@H](O)[C@H]3O)CC[C@]3(C)C(=CCC4[C@@]5(C)CC[C@H](O[C@@H]6O[C@H](C(=O)O)[C@@H](O)[C@H](O[C@@H]7O[C@H](CO)[C@H](O)[C@H](O)[C@H]7O)[C@H]6O)C(C)(C)C5CC[C@]43C)C2C1 (some centres not stated)
inactive: activation [1] -9.92% | Potency [2] | Potency [3]

CC1(C)CC[C@@]2(C(=O)O[C@@H]3O[C@H](CO)[C@@H](O)[C@H](O)[C@H]3O)C(C1)C1=CCC3[C@@]4(C)CC[C@@H](O[C@@H]5O[C@H](C(=O)O)[C@@H](O[C@@H]6OC[C@@H](O)[C@H](O)[C@H]6O)[C@H](O[C@@H]6OC[C@](O)(CO)[C@H]6O)[C@H]5O)C(C)(C)C4CC[C@@]3(C)[C@]1(C)C[C@H]2O (some centres not stated)
inactive: activation [1] -19.8% | Potency [2] | Potency [3]

Cc1ccccc1C(=O)N1CC/C(=N\OS(=O)(=O)O)c2ccc(Cl)cc21
inactive: activation [1] -1.67% | Potency [2] | Potency [3]

C/C=C(/C)C(=O)O[C@H]1C=C(C)C[C@H](OC(=O)c2ccc(O)cc2)C2[C@](O)(C(C)C)CC[C@@]21C (some centres not stated)
inactive: activation [1] -5.34% | Potency [2] | Potency [3]

OC[C@H]1O[C@@H](OC(CCCCc2ccc(O)cc2)CCc2ccc(O)cc2)[C@H](O[C@@H]2OC[C@](O)(CO)[C@H]2O)[C@@H](O)[C@@H]1O (some centres not stated)
inactive: activation [1] -24.4% | Potency [2] | Potency [3]

CC(C)=CCC(O)/C(C)=C/CO[C@@H]1O[C@H](CO)[C@@H](O)[C@H](O)[C@H]1O (some centres not stated)
inactive: activation [1] -15.2% | Potency [2] | Potency [3]

COc1cc(-c2nc(N[C@H](CO)Cc3ccccc3)ccc2C(=O)NCCOc2ccccc2)cc(OC)c1OC
inactive: activation [1] -11.9% | Potency [2] | Potency [3]

CC(=O)OCC1OC(O[C@H]2CC[C@]34C[C@]35CC(O)[C@]3(C)[C@@H]([C@H](C)CC/C=C(\C)C(=O)O)C(O)C[C@@]3(C)C5CC[C@H]4C2(C)C)C(O)C(O)C1OC1OCC(O)C(O)C1O (some centres not stated)
inactive: activation [1] -13% | Potency [2] | Potency [3]

COc1ccc2c3ccnc4ccc(=O)n(c2c1)c43
inactive: activation [1] 17% | Potency [2] | Potency [3]

COc1c(C(O)CC(C)C)ccc2c1C(=O)OCc1cc(C)cc(O)c1O2 (configuration not stated)
inactive: activation [1] -2.68% | Potency [2] | Potency [3]

C=C(CO)C12OC1C1(C)C(=CC2=O)C(O)C(O)CC1C (configuration not stated)
inactive: activation [1] 17.9% | Potency [2] | Potency [3]

CC1=C2C(=O)C=C(CO[C@@H]3O[C@H](CO)[C@@H](O)[C@H](O)[C@H]3O)[C@@H]2[C@H]2OC(=O)[C@H](C)[C@@H]2[C@@H](O)C1
inactive: activation [1] -7.63% | Potency [2] | Potency [3]

C[C@@H]1CC[C@]2(C(=O)O[C@@H]3O[C@H](CO[C@@H]4O[C@H](CO)[C@@H](O[C@@H]5O[C@@H](C)[C@H](O)[C@@H](O)[C@H]5O)[C@H](O)[C@H]4O)[C@@H](O)[C@H](O)[C@H]3O)CC[C@]3(C)C(=CCC4[C@@]5(C)C[C@@H](O)[C@H](O)[C@@](C)(CO)C5CC[C@]43C)C2[C@H]1C (some centres not stated)
inactive: activation [1] -19.6% | Potency [2] | Potency [3]

C=CC1(C)CC2=CCC3C(C)(C(=O)O)CCCC3(C)C2CC1OC(C)=O (configuration not stated)
inactive: activation [1] -14.5% | Potency [2] | Potency [3]

C/C=C(/COC(=O)/C(C)=C/C)C(=O)OC(CC)c1ccc(OC)c(OC)c1 (configuration not stated)
inactive: activation [1] -15.2% | Potency [2] | Potency [3]

CC(=O)OCC1OC(O[C@H]2CC[C@@]3(C)C(CC[C@]4(C)C3CC=C3[C@@H]5CC(C)(C)CC[C@]5(C(=O)O)CC[C@]34C)[C@]2(C)CO)C(O)C(O)C1OC1OC(C)C(O)C(OC2OCC(O)C(O)C2O)C1O (some centres not stated)
inactive: activation [1] -6.11% | Potency [2] | Potency [3]

O=C(O)Cc1ccccc1Oc1ccc(Cl)cc1Cl
inactive: activation [1] -3.35% | Potency [2] | Potency [3]

COC(=O)C(Cc1ccccc1)NC(=O)c1ccccc1 (configuration not stated)
inactive: activation [1] 6.87% | Potency [2] | Potency [3]

Cc1ccn(-c2cc(Cl)ccc2[C@@H](Oc2cc(-c3ccc(C[C@H](N)C(=O)O)cc3)nc(N)n2)C(F)(F)F)n1
inactive: activation [1] -7% | Potency [2] | Potency [3]

C[C@@H]1O[C@@H](O[C@@H]2[C@@H](O)[C@@H](O)[C@H](O[C@@H]3[C@@H](O)[C@@H](O[C@]4(CO)O[C@H](CO)[C@@H](O)[C@@H]4OC(=O)/C=C/c4ccc(O)cc4)O[C@H](CO)[C@H]3OC(=O)/C=C/c3ccc(O)cc3)O[C@H]2C)[C@H](O)[C@H](O)[C@H]1O
inactive: activation [1] 3.82% | Potency [2] | Potency [3]

CC1(c2nc3c(C(N)=O)cccc3[nH]2)CCCN1 (configuration not stated)
inactive: activation [1] -1.43% | Potency [2] | Potency [3]

CCc1nn(CCO)c(CC)c1Oc1cc(C#N)cc(C#N)c1
inactive: activation [1] 11.9% | Potency [2] | Potency [3]

CNc1cccc(CCOc2ccc3c(c2)CN(CC(F)(F)F)C(=O)[C@H](CC(=O)O)C3)n1
inactive: activation [1] 2.86% | Potency [2] | Potency [3]
